Screens as filed in PubChem.
Only some compounds are listed: those with a hit (about 2.2% of all), similar ones and a draw of the others.
Mito fusion act: inhibitors of mitochondrial division or activators of mitochondrial fusion. S. cerevisiae fusion-defective mutant growth rescue, CellTiterGlo 48 h. AID 485298. actives 0.23% (n = 320,000). Potency, µM (top dose mostly 46.1 µM), for the others: at the top dose growth rescue (activation), most hits filed as activators; also: % of control where 0% means no effect; nearly all actives have a fitted effect of over 45% in size
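Temperature-sensitive fusion-defective S. cerevisiae (e.g. fzo1-1, mgm1-5) were grown with compound in YPEG medium (3% ethanol, 3% glycerol) for 48 hours at 37C. Growth rescue was measured as viability by CellTiterGlo luminescence after 10 minutes at ambient.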
Abeta yeast res: compounds reversing amyloid beta toxicity in yeast; actives 0.063% (n = 410,000); Potency, µM (series often up to 46.1 µM), usual class: activators; yeast expressing A-beta42, growth rescue, OD600, 48 h; response scale: 0% DMSO, 100% iron-clioquinol control; also: nearly all actives have a fitted effect of over 55% in size
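Yeast growth medium received pinned compounds, then yeast cells expressing toxic A-beta were added; plates incubated at 30 C for 48 hr. Growth read as absorbance at 600 nm, normalized to DMSO and equimolar FeCl3 plus clioquinol controls.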
aSyn yeast inh: rescues yeast growth from alpha-synuclein toxicity | Yeast expressing alpha-synuclein, growth rescue, BacTiter-Glo, 24 h | Potency, µM (highest dose often 46.1 µM), for the others: at the top dose growth rescue (activation), hits mostly activators | actives 0.14% (n = 370,000) | AID 652106; also: % of control where 0% means no effect; nearly all actives have a fitted effect of over 65% in size
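Rescue of yeast growth: cells expressing toxic alpha-synuclein, induced in galactose at OD600 0.02, incubated with compound 24 h at 30 C. ATP luminescence quantified growth; inhibitors of toxicity appear as activators.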
FUS yeast rescue: FUS proteinopathy suppression in yeast. S. cerevisiae FUS-expressing, growth rescue, OD600, 24 h. Potency, µM (titrated, usually from 76.6 µM), usual class: activators. actives 0.24% (n = 390,000). AID 1347120;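 also: plate controls were DMSO vehicle for no effect and reference control for full effect; nearly all actives have a fitted effect of over 55% in size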
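Galactose (2%) drives FUS expression in yeast precultured in raffinose; seeding density OD 0.005. Test compounds incubated 24hr at 30C and 99% humidity before absorbance at 600 nm was measured.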
TDP43 rescue: TDP-43 toxicity inhibition in yeast; AID 652104; Potency, µM (titrated, usually from 46.1 µM), for the others: at the highest dose growth rescue (activation), most hits filed as activators; actives 1.8% (n = 410,000); TDP-43 expressing yeast growth rescue, BacTiter-Glo, 24 h; also: % of control where 0% means no effect; nearly all actives have a fitted effect of over 50% in size
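Yeast cells expressing TDP-43 under galactose induction are exposed to compounds for 24 hr at 30 deg C. BacTiter-Glo luminescence measures growth, so protective compounds score as activators.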
An asterisk follows results filed as active; i = inactive; ? = inconclusive; nt = not tested or not shown; [ ] = another dose, or the depositor's remark. Calls follow the shape of the dose curve; as a rule, active = well fitted curve in the direction sought with a large enough effect; inconclusive = small, poorly fitted or top-dose-only effect, or another doubt; inactive = no such curve, though single readings can be large; an effect the other way counts as inactive or inconclusive. Potency is read from the fitted curve at half-maximal effect.

SMILES | Mito fusion act | Abeta yeast res | aSyn yeast inh | FUS yeast rescue | TDP43 rescue
COCCCNC(=O)c1cnc2c(-c3ccc(F)cc3)c(C)nn2c1C | nt | i | nt | i | 3%
O=C(O)C1C2C=CC(CC2)C1C(=O)O (stereo not given) | -1% | ? | 9% | ? | 20µM*
CC(c1ccccc1)n1cc2c(c1-c1ccccc1Br)c(=O)n(C)c(=O)n2C (stereo not given) | nt | i | nt | ? | 14µM*
Cc1ccc(-c2nc3cccnc3s2)cc1NS(=O)(=O)c1cccs1 | ? | i | -13% | i | 11µM*
Cc1ccc(-n2cnc3cc(C(=O)NCCC4=CCCCC4)ccc32)c(C)c1 | nt | i | nt | ? | 25µM*
Cc1ccc(CSc2nnc(-c3cccs3)o2)cc1C | nt | nt | nt | i | nt
CCOc1ccc(CCNC(=O)c2ccc3c(c2)N(Cc2ccccc2)C(=O)c2ccccc2S3=O)cc1OCC (stereo not given) | nt | i | nt | 25µM* | 18%
O=C(NC1CC2CCCC(C1)N2S(=O)(=O)c1ccccc1)c1ccco1 (stereo not given) | 2% | i | 3% | i | 0%
COc1ccc2[nH]c3c(c2c1)CCN[C@]31C(=O)N(C)c2ccccc21 | nt | nt | nt | i | nt
Nc1ccc2oc(=O)c3ccccc3c2c1 | -9% | i | 19% | nt | 13µM*
COc1cccc(C(O)c2nc(-c3ccc(Cl)cc3)cs2)c1 (stereo not given) | nt | ? | 10% | i | 13µM*
O=C(Nc1cc(Br)ccc1O)C1CC(c2c(F)cccc2Cl)=NO1 (stereo not given) | -7% | i | -2% | i | 6%
C/C=C/C(=O)N1CCc2cc(S(=O)(=O)N(C)Cc3ccco3)ccc21 | nt | nt | nt | i | nt
CC(C)Cc1nc(N2CCN(C(=O)c3ccco3)CC2)c(C#N)c2c1CCCC2 | -25% | i | -12% | ? | ?
Brc1ccc(CSc2ccc3nnc(-c4cccnc4)n3n2)cc1 | 0% | i | 1% | i | 16µM*
Cn1nnc2c(NCc3ccc(Cl)cc3)ncnc21 | nt | i | nt | i | 11µM*
Cc1nc(Sc2ccccc2)c(C#N)cc1-c1ccccc1 | 3% | i | -9% | i | 1%
O=S(=O)(/C(=C/c1ccc(C(F)(F)F)cc1)c1nc2ccccc2[nH]1)c1ccccc1 | 28% | i | -7% | i | 10µM*
CNC(=O)/C(C#N)=C/c1c(N2CCN(c3ccccc3)CC2)nc2c(C)cccn2c1=O | -1% | i | 3% | i | -2%
COc1ccc(Cl)cc1NC(=O)CN(c1cccc(C)c1C)S(=O)(=O)c1ccccc1 | nt | i | nt | 22µM* | 15%
O=C(NCCOc1ccccc1Cl)C(=O)c1c[nH]c2ccccc12 | 7% | i | 1% | i | 11µM*
Cc1ccc(C(=O)NC2CCSC2=O)cc1 (stereo not given) | 4% | i | -4% | i | -20%
Cn1ccc2c(-c3ccc(CO)cc3)cc3c(c21)C1CCC3C1 (stereo not given) | nt | i | 14% | ? | 35µM*
Brc1ccc(-c2nn3c(-c4ccccc4)nnc3s2)cc1 | nt | nt | nt | i | nt
CC(=O)/C(=N/Nc1cccc(Cl)c1)N1CCOCC1 | 2% | i | 12% | i | 18µM*
SMILES | Mito fusion act | Abeta yeast res | aSyn yeast inh | FUS yeast rescue | TDP43 rescue
OC(C[n+]1cccc(Br)c1)c1ccccc1 (stereo not given) | nt | nt | -7% | nt | nt
Cc1ccc(C(=O)NNC(=S)NC(=O)COc2ccccc2)cc1 | 2% | ? | ? | i | 14%
O=C(N/N=C/c1ccccc1)NC1CCCCC1 | 2% | i | 3% | nt | 21%
CCOC(=O)C1=C(CS(=O)(=O)c2c(C)cc(C)cc2C)NC(=O)NC1c1cccc(OC)c1 (stereo not given) | nt | i | nt | i | 7%
CCOC(=O)c1ccc(NC(=O)c2csnn2)cc1 | nt | i | nt | i | 28%
O=C(Cc1cccs1)N(Cc1ccco1)C1(C(=O)NC2CCCCC2)CCCCC1 | 6% | i | 4% | i | 5%
Cc1cccc(/C(N)=N/OC(=O)Cc2cccc3ccccc23)c1 | 4% | i | -29% | i | 11µM*
CCOc1cc(N(CC)CC)ccc1/C=C(/C#N)c1nc2ccccc2[nH]1 | 16% | i | -22% | ? | 7.1µM*
Cn1nc(C(=O)N2CCN(c3ccc(Cl)cc3)CC2)c2c1-c1ccccc1S(=O)(=O)C2 | 21% | i | 0% | ? | ?
Cc1cc(C(=O)C(C)Sc2cccc[n+]2[O-])c(C)n1-c1ccc(Cl)cc1 (stereo not given) | 5% | i | 2.8µM* | i | ?
COc1ccc(-c2cc(C3CC3)nc3sc(C#N)c(N)c23)cc1 | 13µM* | i | -12% | i | 6%
O=[N+]([O-])c1ncccc1OCCOc1ccc(Cl)cc1Cl | nt | nt | nt | i | nt
Cc1oc(-c2ccc(Cl)cc2)nc1CSc1nnc(C)n2c1cc1sccc12 | nt | i | nt | i | 8%
COC(=O)c1ccc(NC(=O)CN(c2cccc(C(F)(F)F)c2)S(C)(=O)=O)cc1 | nt | ? | nt | i | 22%
Cc1onc(-c2ccc3c(c2)OCO3)c1-c1ccc2[nH]ccc2c1 | 10% | i | -24% | i | 22µM*
c1ccc2c(c1)OCCOCCOc1ccccc1OCCOCCO2 | ? | i | 17% | i | 11µM*
CN(C(=O)c1cc2c(=O)n3ccccc3nc2n1C)c1ccccc1 | nt | i | nt | i | ?
COc1ccccc1C(C(=O)NCc1ccccc1)N(C(=O)c1csnn1)C1CC1 (stereo not given) | 5% | i | -1% | i | 3%
COc1cc(/C=C/c2ccnc3ccccc23)ccc1N(C)C | nt | nt | -3% | nt | nt
COc1cc(OC)c(OC)cc1/C=C/c1cc[n+](C)c2ccccc12 | nt | nt | -15% | nt | nt
CC1CCCC(C)N1C(=O)CSc1nc2ccccc2s1 (stereo not given) | 4% | i | nt | i | 7.9µM*
O=C(Nc1nc(-c2ccccc2)c(-c2ccccc2)o1)c1ccc(F)cc1 | -6% | 11µM* | ? | i | ?
O=C1C=C(c2cc(F)ccc2F)C[C@@H](c2ccc(Cl)cc2)C1 | ? | i | 13% | i | 20µM*
